The text below walks through data of PubChem BioAssay (EPA / NIEHS).

Results filed as inconclusive are left out. Activity calls are given as the source filed them. How the source made its calls: active means hit-call score of the fitted dose curve at least 0.9, where 1 is the maximum; inconclusive means response in the unintended direction; inactive means score below 0.9.

A short description of the first assay: Tanguay_ZF_120hpf_YSE_legacy: (Legacy) Oregon State University Tanguay Lab 120 Hour Post-fertilization zebrafish Assay for Yolk Sac Edema (AID 2283634).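 On AC50: actives raise the incidence of yolk sac edema above the DMSO baseline.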 An outline of the steps: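 Binary brightfield scoring of yolk sac edema at 120 hpf; DMSO baseline, gain-of-signal fitting. Dechorionated 5D larvae, one per well, static exposure 6–120 hpf, 28C, 0.64% DMSO. Dead embryos not scored.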
As for `CCc1cc(C2=C(C(=O)O)N(c3ccccc3C(F)(F)F)S(=O)(=O)c3ccccc32)cc2c1OCO2`, the result was inactive.

For `CC(=O)S[C@H](C(=O)N[C@H]1Cc2ccccc2[C@H]2CCC[C@@H](C(=O)O)N2C1=O)C(C)C`, the outcome was inactive.

For `O=C1c2c(O)cccc2Cc2cccc(O)c21`, the result was inactive.

For the compound `NC(=Nc1ccccc1)Nc1ccccc1`, the compound was called inactive.

Turning to `COC(=O)CCC(=O)OC`, the outcome was inactive.

As to `CN(C)C(=O)NC1(c2ccccc2)CCN(CCC[C@]2(c3ccc(Cl)c(Cl)c3)CCCN(C(=O)c3ccccc3)C2)CC1`, the compound was classed as inactive.

For `Oc1ccccc1O`, the call was inactive.

For `CCCCC(CC)CO` (stereo not given), the call was inactive.

As to `Cc1c(C)c2c(c(C)c1O)CCC(C)(COc1ccc(CC3SC(=O)NC3=O)cc1)O2` (stereo not given), the outcome was inactive.

Take `CCCC[C@H]1CN(CC2CCOCC2)C(=O)OC12CCN(C1(C)CCN(C(=O)c3c(C)ncnc3C)CC1)CC2`: the compound was classed as inactive.

Turning to `CCCCc1nc2cccnc2n1Cc1ccc(-c2ccccc2-c2nnn[nH]2)cc1`, the call was inactive.

`Oc1ccc(O)cc1`: the outcome was inactive.

Turning to `CCCCCCC(CCCCCCCCCCC(=O)OCC(COC(C)=O)OC(C)=O)OC(C)=O` (stereo not given), the call was inactive.

Take `O=C(O)CN(CC(=O)O)CC(=O)O`: the result was inactive.

For `S=c1[nH]c2ccccc2s1`, the half-maximal activity concentration (AC50) is 11.7 µM (active).

`CS(=O)(=O)c1ccc([C@@H](C[C@H]2CCC(=O)C2)C(=O)Nc2cnccn2)cc1Cl`: the outcome was inactive.

For `CCc1nc(N)nc(N)c1-c1ccc(Cl)cc1`, the outcome was inactive.

For the compound `COC(=O)[C@H]1[C@H]2C[C@@H]3c4[nH]c5cc(OC)ccc5c4CCN3C[C@H]2C[C@@H](OC(=O)c2cc(OC)c(OC)c(OC)c2)[C@@H]1OC`, the call was inactive.

`CCOCCOCCO`: the outcome was inactive.

`CN(C)CCCN(C)CCCN(C)C`: the result was inactive.

Turning to `O=[Si]=O`, the outcome was inactive.

As for `CCC(C)N(C)C(=O)c1cc2ccccc2c(-c2ccccc2Cl)n1` (stereo not given), the AC50 was 20.4 µM (active).

On to `O=C(O)c1[nH]n(-c2ccc(S(=O)(=O)O)cc2)c(=O)c1N=Nc1ccc(S(=O)(=O)O)cc1`, for which the result was inactive.

For `CN(C)CCCN1c2ccccc2Sc2ccc(Cl)cc21`, the outcome was inactive.

On to `COC(=O)CCCC(=O)OC`, for which the compound was classed as inactive.

On to `CC1(C)C(=O)NC(=O)N1CO`, for which the outcome was inactive.

As for `Cc1ccc(C(C)(C)C)c(O)c1`, the outcome was inactive.

Consider `CCCCCCCCCCCCCCOS(=O)(=O)O`, for which the AC50 is 10.8 µM (active).

With `COc1ccc(OC(F)(F)F)cc1CN[C@H]1CCCN[C@H]1c1ccccc1`, the compound was called inactive.

Another assay can be described thus: Tanguay_ZF_120hpf_AXIS_legacy: (Legacy) Oregon State University Tanguay Lab 120 Hour Post-fertilization zebrafish Assay for Body Axis Malformation (AID 2283635).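 On AC50: potency for an increased fraction of larvae scored with body axis malformation.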 The gist of the method: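 Embryos: 5D wild-type, pronase-dechorionated 4 hpf; static exposure 6–120 hpf, 28C, sealed, dark, 1 embryo/well, 0.64% DMSO. 120 hpf axis malformation scored present/absent; dead embryos excluded. Analysed as gain of signal vs DMSO.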
With `CCc1cc(C2=C(C(=O)O)N(c3ccccc3C(F)(F)F)S(=O)(=O)c3ccccc32)cc2c1OCO2`, the compound was called inactive.

In the case of `CC(=O)S[C@H](C(=O)N[C@H]1Cc2ccccc2[C@H]2CCC[C@@H](C(=O)O)N2C1=O)C(C)C`, the outcome was inactive.

With `O=C1c2c(O)cccc2Cc2cccc(O)c21`, the compound was classed as inactive.

Turning to `NC(=Nc1ccccc1)Nc1ccccc1`, the compound was called inactive.

With `COC(=O)CCC(=O)OC`, the outcome was inactive.

Regarding `CN(C)C(=O)NC1(c2ccccc2)CCN(CCC[C@]2(c3ccc(Cl)c(Cl)c3)CCCN(C(=O)c3ccccc3)C2)CC1`, the outcome was inactive.

Consider `Oc1ccccc1O`, for which the compound was called inactive.

For `CCCCC(CC)CO` (stereo not given), the outcome was inactive.

Take `Cc1c(C)c2c(c(C)c1O)CCC(C)(COc1ccc(CC3SC(=O)NC3=O)cc1)O2` (stereo not given): the compound was called inactive.

On to `CCCC[C@H]1CN(CC2CCOCC2)C(=O)OC12CCN(C1(C)CCN(C(=O)c3c(C)ncnc3C)CC1)CC2`, for which the result was inactive.

On to `CCCCc1nc2cccnc2n1Cc1ccc(-c2ccccc2-c2nnn[nH]2)cc1`, for which the call was inactive.

Consider `Oc1ccc(O)cc1`, for which the outcome was inactive.

In the case of `CCCCCCC(CCCCCCCCCCC(=O)OCC(COC(C)=O)OC(C)=O)OC(C)=O` (stereo not given), the compound was classed as inactive.

As for `O=C(O)CN(CC(=O)O)CC(=O)O`, the outcome was inactive.

With `S=c1[nH]c2ccccc2s1`, the concentration at half-maximal activity (AC50) is 36.7 µM (active).

For `CS(=O)(=O)c1ccc([C@@H](C[C@H]2CCC(=O)C2)C(=O)Nc2cnccn2)cc1Cl`, the outcome was inactive.

Take `CCc1nc(N)nc(N)c1-c1ccc(Cl)cc1`: the call was inactive.

`COC(=O)[C@H]1[C@H]2C[C@@H]3c4[nH]c5cc(OC)ccc5c4CCN3C[C@H]2C[C@@H](OC(=O)c2cc(OC)c(OC)c(OC)c2)[C@@H]1OC`: the call was inactive.

Regarding `CCOCCOCCO`, the call was inactive.

For `CN(C)CCCN(C)CCCN(C)C`, the compound was called inactive.

As to `O=[Si]=O`, the compound was classed as inactive.

Turning to `CCC(C)N(C)C(=O)c1cc2ccccc2c(-c2ccccc2Cl)n1` (stereo not given), the call was inactive.

Turning to `O=C(O)c1[nH]n(-c2ccc(S(=O)(=O)O)cc2)c(=O)c1N=Nc1ccc(S(=O)(=O)O)cc1`, the compound was called inactive.

As to `CN(C)CCCN1c2ccccc2Sc2ccc(Cl)cc21`, the outcome was inactive.

As to `COC(=O)CCCC(=O)OC`, the call was inactive.

As to `CC1(C)C(=O)NC(=O)N1CO`, the compound was called inactive.

Regarding `Cc1ccc(C(C)(C)C)c(O)c1`, the result was inactive.

For the compound `CCCCCCCCCCCCCCOS(=O)(=O)O`, the AC50 is 31.5 µM (active).

As to `COc1ccc(OC(F)(F)F)cc1CN[C@H]1CCCN[C@H]1c1ccccc1`, the compound was called inactive.

A short description of another assay: Tanguay_ZF_120hpf_EYE_legacy: (Legacy) Oregon State University Tanguay Lab 120 Hour Post-fertilization zebrafish Assay for Eye Malformation (AID 2283636).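 Further: binary presence or absence of eye malformation scored by brightfield in 120 hpf larvae.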 The gist of the method: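 Dechorionated wild-type Tropical 5D zebrafish embryos were exposed statically from 6 hpf, one per well, to 120 hpf at 28C in sealed, foil-covered plates with 0.64% DMSO. Eye malformation was scored present/absent by brightfield microscopy against DMSO controls.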
Take `CCc1cc(C2=C(C(=O)O)N(c3ccccc3C(F)(F)F)S(=O)(=O)c3ccccc32)cc2c1OCO2`: the call was inactive.

Take `CC(=O)S[C@H](C(=O)N[C@H]1Cc2ccccc2[C@H]2CCC[C@@H](C(=O)O)N2C1=O)C(C)C`: the result was inactive.

On to `O=C1c2c(O)cccc2Cc2cccc(O)c21`, for which the compound was classed as inactive.

Consider `NC(=Nc1ccccc1)Nc1ccccc1`, for which the result was inactive.

Turning to `COC(=O)CCC(=O)OC`, the compound was called inactive.

In the case of `CN(C)C(=O)NC1(c2ccccc2)CCN(CCC[C@]2(c3ccc(Cl)c(Cl)c3)CCCN(C(=O)c3ccccc3)C2)CC1`, the compound was classed as inactive.

Take `Oc1ccccc1O`: the compound was classed as inactive.

Consider `CCCCC(CC)CO` (stereo not given), for which the outcome was inactive.

Regarding `Cc1c(C)c2c(c(C)c1O)CCC(C)(COc1ccc(CC3SC(=O)NC3=O)cc1)O2` (stereo not given), the compound was classed as inactive.

With `CCCC[C@H]1CN(CC2CCOCC2)C(=O)OC12CCN(C1(C)CCN(C(=O)c3c(C)ncnc3C)CC1)CC2`, the compound was called inactive.

For `CCCCc1nc2cccnc2n1Cc1ccc(-c2ccccc2-c2nnn[nH]2)cc1`, the compound was called inactive.

As to `Oc1ccc(O)cc1`, the compound was called inactive.

Turning to `CCCCCCC(CCCCCCCCCCC(=O)OCC(COC(C)=O)OC(C)=O)OC(C)=O` (stereo not given), the outcome was inactive.

For `O=C(O)CN(CC(=O)O)CC(=O)O`, the outcome was inactive.

Take `S=c1[nH]c2ccccc2s1`: the concentration at half-maximal activity (AC50) was 42.1 µM (active).

`CS(=O)(=O)c1ccc([C@@H](C[C@H]2CCC(=O)C2)C(=O)Nc2cnccn2)cc1Cl`: the call was inactive.

In the case of `COC(=O)[C@H]1[C@H]2C[C@@H]3c4[nH]c5cc(OC)ccc5c4CCN3C[C@H]2C[C@@H](OC(=O)c2cc(OC)c(OC)c(OC)c2)[C@@H]1OC`, the result was inactive.

Consider `CCOCCOCCO`, for which the compound was classed as inactive.

Turning to `CN(C)CCCN(C)CCCN(C)C`, the compound was classed as inactive.

With `O=[Si]=O`, the compound was called inactive.

In the case of `CCC(C)N(C)C(=O)c1cc2ccccc2c(-c2ccccc2Cl)n1` (stereo not given), the result was inactive.

As to `O=C(O)c1[nH]n(-c2ccc(S(=O)(=O)O)cc2)c(=O)c1N=Nc1ccc(S(=O)(=O)O)cc1`, the result was inactive.

On to `CN(C)CCCN1c2ccccc2Sc2ccc(Cl)cc21`, for which the call was inactive.

Turning to `COC(=O)CCCC(=O)OC`, the outcome was inactive.

As to `CC1(C)C(=O)NC(=O)N1CO`, the call was inactive.

With `CCCCCCCCCCCCCCOS(=O)(=O)O`, the AC50 is 26.1 µM (active).

For `COc1ccc(OC(F)(F)F)cc1CN[C@H]1CCCN[C@H]1c1ccccc1`, the compound was classed as inactive.

Broadly, the AC50 is the concentration giving half of the maximal activity seen.
